From PubChem BioAssay AID492956 (The Scripps Research Institute Molecular Screening Center, 2010)
“And” between values parts separate entries of the source, which are not always exact repeats. Equal entries are not always repeated. The campaign covered roughly 340,000 compounds. About 3,300 (0.97%) were called active.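 The calls were made as follows: active = inhibition above the mean over all tested compounds plus 3 SD (cut at about 30% in these data); inactive = the rest.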 Many of the other results were omitted from the sample, so actives are more common in it than they were.

The compounds below were run against Platelet-activating factor acetylhydrolase 2, cytoplasmic (Homo sapiens) (UniProt Q99487) (assay: PAFAH2 enzyme inhibitors, primary screen, biochemical, fluorescence polarization, human (AID 492956;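 also: inhibitors block probe labeling of enzyme so polarization drops; 0% = enzyme with DMSO and 100% = wells lacking PAFAH2 protein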)). Details: recombinant PAFAH2, FP-rhodamine activity probe, at 3.39 µM, active compounds read high.

SMILES	inhibition
Oc1ccccc1C1=NN(c2ccccc2)C(c2ccccc2)C1 (stereo unspecified)	2.45% (inactive)
COc1ccccc1C(=O)OCC(=O)Nc1cccc(S(=O)(=O)NC2=NCCCCC2)c1	12.3% (inactive)
CC(=O)c1c(N2CCN(c3ccc(F)cc3)CC2)nc(=S)n(-c2ccccc2)c1C	-5.81% (inactive)
O=C(Cc1ccc(NC(=O)C2CCCN(C(=O)C3CCCCC3)C2)cc1)Nc1cccc(C(=O)N2CCCCC2)c1 (stereo unspecified)	-2.71% (inactive)
CCCCNC(=O)N(O)C1N(/N=C/c2ccccc2O)C(=S)SC1(C)C (stereo unspecified)	12% (inactive)
Nc1nnnn1/N=C/c1cc([N+](=O)[O-])ccc1O	-12.5% (inactive)
CCCCn1c(O)c(N=NC(=O)Cn2c(C(F)(F)F)nc3ccccc32)c2ccccc21	-3.07% (inactive)
CCOC(=O)C1CCCCN1Cc1ccc(OC)c(OC)c1OC (stereo unspecified)	-0.46% (inactive)
CCOC(=O)C1CCCN(Cc2nc(N)nc(Nc3ccc(C)cc3)n2)C1 (stereo unspecified)	3.45% (inactive)
CCC(=O)N(Cc1ccccc1)c1ccccn1	-1.23% (inactive)
COc1ccc(S(=O)(=O)N2CCOCC2)cc1NC(=O)COc1ccccc1	6.32% (inactive)
CC(=O)Nc1ccccc1OC(=O)N1CCOCC1	7.14% (inactive)
CCOC(=O)CSc1nnc(NC(=O)c2cccc(S(=O)(=O)N3CCCC3)c2)s1	1.53% (inactive)
O=c1cc(O)c(-c2cccc(C(F)(F)F)c2)c(Cl)[nH]1	-1.33% (inactive)
COc1ccc(C(=O)COC(=O)c2ccc([N+](=O)[O-])s2)cc1OC	18.3% (inactive)
CN1C(=O)/C(=C/C=C2\SCCN2C)OC1=S	-4.81% (inactive)
OC(CNC1CCCC1)COc1ccc(F)cc1 (stereo unspecified)	-6.14% (inactive)
O=C1NCC(Nc2ccccc2)C(=O)N1 (stereo unspecified)	7.66% (inactive)
O=C1NN(c2ccccc2)C(=O)/C1=C/c1ccc(-c2cccc(C(=O)O)c2)o1	24.1% (inactive)
COc1cc(/C=C/C(=O)OCC(=O)NCCCc2ccccc2)ccc1O	48.4% (active)
CC(=O)Nc1cccc(C(=O)OCC(=O)c2ccc3c(c2)OCO3)c1	-2.44% (inactive)
O=C(COC(=O)c1cccnc1Cl)NC12CC3CC(CC(C3)C1)C2	86.5% (active)
O=C(C1CCN(S(=O)(=O)Cc2ccccc2)CC1)N1CCCc2ccccc21	-7.5% (inactive)

SMILES	inhibition
CCCCCN(C(=O)CCC(=O)OCCOc1ccc(OC)cc1)c1c(N)n(CCCC)c(=O)[nH]c1=O	0.6% (inactive)
CC(C)C1C2=C(CC(C)(C)CC2=O)ON1c1ccccc1 (stereo unspecified)	-5.16% (inactive)
CC(NC(=O)c1ccccc1)C(=O)OCC(=O)Nc1cccc(S(=O)(=O)N2CCCC2)c1 (stereo unspecified)	7.86% (inactive)
CCOC(=O)c1ccc(NC(=O)CNC(=O)c2ccco2)cc1	1.1% (inactive)
O=C(COC(=O)[C@H](Cc1ccccc1)NC(=O)c1cccs1)Nc1cc(F)ccc1F	4.42% (inactive)
O=C(Nc1cc(S(=O)(=O)Nc2ccc(Cl)cc2)ccc1O)c1ccc(F)cc1F	61.9% (active)
c1coc(-c2nc3nc4ccccc4n3nc2-c2ccco2)c1	45.7% (active)
Nc1nc(SCc2cccc(Br)c2)n[nH]1	-14.7% (inactive)
CCN(CC)c1ccc(NC(=O)CN2C(=O)NC3(CCc4ccccc43)C2=O)cc1 (stereo unspecified)	-0.31% (inactive)
O=[N+]([O-])c1ccc(O)c(/C=N/Nc2ccccc2[N+](=O)[O-])c1	51.1% (active)
Cc1cc(C)n(CCNCc2c(C(=O)N3C[C@@H](C)O[C@@H](C)C3)nc3ccc(Cl)cn23)n1	0.53% (inactive)
CC(=O)Nc1cccc(C(=O)OCC(=O)NCc2cc(C)c(O)c(C)c2)c1	7.09% (inactive)
COC(=O)CNc1nc(Cl)nc(N2CCC(C)CC2)n1	-3.76% (inactive)
Cc1cc(C(=O)COc2ccccc2Cl)c(C)n1C1CC1	0.58% (inactive)
CCCCN1Cc2c(nc3cc(-c4ccccc4)[nH]n3c2=O)C1=O	40.2% (active)
O=C(O)c1ccccc1N=N/C(=N/Nc1cc(S(=O)(=O)O)ccc1O)c1ccccc1	50.6% (active)
O=C(COC(=O)c1ccccc1)Nc1cccc(S(=O)(=O)N2CCOCC2)c1	37.7% (active)
O=C1NC(c2ccc(-c3ccccc3[N+](=O)[O-])o2)C(C(=O)c2ccc(Cl)cc2)C(O)(C(F)(F)F)N1 (stereo unspecified)	1.45% (inactive)
O=C(OCc1ccccc1F)c1ccc2c(c1)OCCO2	14.7% (inactive)
COc1ccc(C(=O)NCC2CCCCC2)cc1S(=O)(=O)N1CCCC1	3.82% (inactive)
CCN(C(=O)CSc1nnnn1-c1ccc(OC)cc1)C1CCS(=O)(=O)C1 (stereo unspecified)	4.1% (inactive)
Cc1ccc(OCC(=O)N2CCN(S(=O)(=O)c3ccc(Cl)s3)CC2)cc1C	6.03% (inactive)
O=C(NC1=CC(=O)c2ccccc2C1=O)c1ccccc1	45.2% (active)

SMILES	inhibition
Cc1ccc(S(=O)(=O)N(C)C)cc1NC(=O)c1ccccc1Br	1.28% (inactive)
O=C(COC(=O)/C=C/c1cccs1)NC1CCCCC1	80.5% (active)
O=C(COC(=O)/C=C/c1ccc(Br)o1)Nc1cccc(S(=O)(=O)N2CCOCC2)c1	42% (active)
O=C(COC(=O)c1ccc(Cl)nc1)NCc1cccs1	5.5% (inactive)
CCC1OC(c2ccc([N+](=O)[O-])cc2)=Nc2ccccc21 (stereo unspecified)	33.1% (active)
O=c1ccc2c(-c3ccccc3S(=O)(=O)O)c3ccc(O)c(O)c3oc-2c1O	74.3% (active)
Cc1ccc2nc(COc3ccc(N(C)S(=O)(=O)c4ccccc4)cc3)cc(=O)n2c1	8.78% (inactive)
CN1C(=O)[C@H]2[C@@H](/C=C/c3ccccc3)N3C(=O)CN(Cc4ccc(-c5ccccc5)cc4)C(=O)[C@@]3(C)[C@H]2C1=O	6.34% (inactive)
COc1cc2c(C(=O)N3CCN(C)CC3)c(CSc3ccccc3)n(C)c2cc1Br	-5.01% (inactive)
O=C1CSC(=S)N1/N=C/c1ccc(O)c([N+](=O)[O-])c1	38.1% (active)
Cc1ccn2c(=O)nc(SCC(=O)NCc3ccc(F)cc3)nc2c1	10.6% (inactive)
O=C(CSC1=Nc2ccccc2C2=NC(c3ccccc3)C(=O)N12)NCC1CCCO1 (stereo unspecified)	7.84% (inactive)
O=C(O)/C=C/c1ccc(S(=O)(=O)N2CCCCCC2)cc1	0.61% (inactive)
CCn1c(Cc2ccc(OC)cc2)nnc1SCC(=O)Nc1ccc(N2CCOCC2)cc1	-3.23% (inactive)
CCOc1ccc(/C=C/C(=O)OCC(=O)c2ccccc2OC)cc1OC	6.36% (inactive)
O=C(COC(=O)C1CCCCC1)Nc1ccc([N+](=O)[O-])cc1	59.7% (active)
CCCN(CC1CC1)C(=O)COC(=O)c1ccc(C)cc1O	6.82% (inactive)
Cc1ccc(OCC(=O)Nc2ccccc2Sc2ccc(Cl)cc2)c([N+](=O)[O-])n1	0.47% (inactive)
C[C@@H]1CC[C@]2(O[C@@H](CCO)C[C@H](O)[C@H]2O)O1	-8.93% (inactive)
CCc1ccc(C2C(C#N)=C(N)N(N3CCOCC3)C3=C2C(=O)CC(C)(C)C3)s1 (stereo unspecified)	0.28% (inactive)
CCOc1ncccc1C(=O)N(C)CC(=O)Nc1ccc(F)cc1	-4.72% (inactive)
Cc1cc(=O)n2nc(N3CCCC3C(=O)NCCCN3CC(C)CC(C)C3)sc2n1 (stereo unspecified)	-2.55% (inactive)
CC1(C)NC(=O)N(CC(=O)Nc2cc(C(F)(F)F)cc(C(F)(F)F)c2)C1=O	2.33% (inactive)

SMILES	inhibition
O=C(O)Cc1csc(-c2cccc(Oc3ccccc3)c2)n1	3.06% (inactive) and 0.17% (inactive)
Cc1noc(C)c1C(=O)N(CC(=O)NC1CCCC1)Cc1ccccc1F	3.06% (inactive)
CCC(=O)c1ccc(OCC(=O)OCC(=O)NC2CCCCCC2)cc1	1.93% (inactive)
COc1ccc(CCn2ccc(O)c(Cc3ccc(Cl)cc3Cl)c2=O)cc1OC	-2.38% (inactive)
O=C(COC(=O)c1cc([N+](=O)[O-])ccc1NCc1ccccc1)NC1CCCCC1	9.35% (inactive)
COc1ccccc1-c1cnn2c(N3CCOCC3)cc(C)nc12	-3.57% (inactive)
Cc1cc(F)ccc1NC(=O)C(C)n1c2ccccc2c2nc(=O)cc(C)n21 (stereo unspecified)	-0.36% (inactive)
COc1cc(OC)cc(C(=O)NC(=S)N2CCN(c3ccc(C(F)(F)F)cc3[N+](=O)[O-])CC2)c1	7.31% (inactive)
Cc1ccc(C)c(S(=O)(=O)Nc2cc(C)on2)c1	0.2% (inactive)
Cc1cc(C)cc(NC(=O)c2cccc(NC(=O)C3C4CC5OC(=O)C3C5C4)c2)c1 (stereo unspecified)	6.12% (inactive)
N#Cc1ccccc1Sc1ccccc1C(=O)OCC(=O)NC1CCCCC1	31% (active)
Cc1ccc(/C=C/C(=O)O)cc1S(=O)(=O)N1CCC(Cc2ccccc2)CC1	2.39% (inactive)
CC(=O)Nc1ccc(NS(=O)(=O)c2cc(C)sc2C)cc1	5.36% (inactive)
O=C(NCc1cccnc1)c1cccnc1Sc1ccc(Cl)cc1	2.4% (inactive)
COc1cccc2c1C(=O)c1c(O)c3c(c(O)c1C2=O)CC(O)(C(C)=NNC(=O)c1ccc(Cl)c(Cl)c1)CC3OC1CC(N)C(O)C(C)O1 (stereo unspecified)	49.5% (active)
Clc1c(OCCCn2ccnc2)ccc2ccccc12	0.49% (inactive)
O=c1oc(-c2ccco2)nc2sc3c(c12)CCCCC3	46.4% (active)
Cc1cc(-c2nnc(SCC(=O)Nc3ccc(S(N)(=O)=O)cc3)n2N)n[nH]1	-4.23% (inactive)
CCC1C(C#N)=C(SC)NC2=C1C(=O)CC(C)(C)C2 (stereo unspecified)	-6.12% (inactive)
O=C(CSc1ccccc1)Nc1cccc(S(=O)(=O)N2CCOCC2)c1	-0.86% (inactive)
COc1cc(C(=O)NCC2(c3ccccc3)CCCC2)ccc1OC(C)C	174% (active)
C/C(=N\NC(=O)c1ccc(C)cc1)C1C(=O)c2ccccc2C1=O	14.8% (inactive)
